NLRP3 yeast inh – NALP3 inhibition in yeast; Yeast reconstituted NLRP3/ASC/caspase-1, beta-gal luminescence, 24 h; inhibition, % at 10 µM; AID 2825; hit rate 0.39% among 330,000;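 active means inhibition of 50% or more; inactive means inhibition below 50%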;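 further: plate controls were induced DMSO wells for no effect and uninduced yeast grown without galactose for full effect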
V-ATPase pH – regulators of yeast V-ATPase proton transport. S. cerevisiae, pHLuorin cytosolic pH fluorescence. response, % at 10 µM. hit rate 0.37% among 350,000. AID 504577; in the data active means response mostly above about 7.3%, no sharp cut-off; inactive means mostly below about 5.4%; further: actives read high
PERK inh – inhibitors of human PERK kinase | Q9NZJ5 | hit rate 0.17% among 220,000 | inhibition, % at 5.6 µM | CHO PERK-DD fusion, SEAP luminescence translation reporter;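 active means inhibition above the mean inhibition of all tested compounds plus 3 SD, set separately per screening campaign, cut at about 2.9% in these data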;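 further: PERK kinase domain activated by AP20187 dimerizer at 100 nM; 0% = DMSO with dimerizer and 100% = rapamycin at 8.4 µM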
Target sequence (Q9NZJ5 whole entry, looked up, the tested form may be a part): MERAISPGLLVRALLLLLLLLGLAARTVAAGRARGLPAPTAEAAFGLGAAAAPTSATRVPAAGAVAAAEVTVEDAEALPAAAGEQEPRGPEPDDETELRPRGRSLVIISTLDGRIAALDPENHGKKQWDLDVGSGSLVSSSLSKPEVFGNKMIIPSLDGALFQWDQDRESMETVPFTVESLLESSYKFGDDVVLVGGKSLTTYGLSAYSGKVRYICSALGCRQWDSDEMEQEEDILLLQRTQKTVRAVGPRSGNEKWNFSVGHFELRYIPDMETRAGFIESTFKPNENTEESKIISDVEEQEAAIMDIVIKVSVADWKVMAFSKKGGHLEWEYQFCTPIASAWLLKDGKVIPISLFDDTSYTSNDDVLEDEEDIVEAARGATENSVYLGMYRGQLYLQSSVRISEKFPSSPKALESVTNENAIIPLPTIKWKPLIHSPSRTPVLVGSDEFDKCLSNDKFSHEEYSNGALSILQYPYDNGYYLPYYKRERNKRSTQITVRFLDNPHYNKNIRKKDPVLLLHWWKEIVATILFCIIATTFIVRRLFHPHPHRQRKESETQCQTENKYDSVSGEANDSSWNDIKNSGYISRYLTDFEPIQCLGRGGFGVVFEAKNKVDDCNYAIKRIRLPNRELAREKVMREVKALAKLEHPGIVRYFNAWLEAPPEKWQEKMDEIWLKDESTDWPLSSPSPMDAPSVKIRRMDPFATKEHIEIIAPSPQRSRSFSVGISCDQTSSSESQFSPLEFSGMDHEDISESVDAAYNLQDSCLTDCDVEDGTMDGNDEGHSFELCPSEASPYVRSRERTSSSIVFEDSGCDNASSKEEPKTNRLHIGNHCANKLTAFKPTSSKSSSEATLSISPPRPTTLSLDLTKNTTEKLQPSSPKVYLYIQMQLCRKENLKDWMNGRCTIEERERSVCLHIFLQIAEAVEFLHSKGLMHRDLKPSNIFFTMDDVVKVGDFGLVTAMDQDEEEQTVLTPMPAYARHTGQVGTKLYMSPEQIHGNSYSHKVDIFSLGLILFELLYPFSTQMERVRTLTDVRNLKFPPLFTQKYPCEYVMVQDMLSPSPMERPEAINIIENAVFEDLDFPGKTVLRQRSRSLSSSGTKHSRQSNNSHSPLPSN
CR mimetic SO – caloric restriction mimetics inhibiting age-related superoxide in yeast; AID 2690; superoxide response (% of plate mean), % at 10 µM; S. cerevisiae aged cells, superoxide DHE fluorescence; active compounds read low; hit rate 0.18% among 330,000;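 active means superoxide response under a set limit, about three screen SD below normal, cut at about 65% in these data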;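 further: yeast aged for seven days with compound at 30 °C before DHE staining; 100% = average MFI of all compound-treated wells on the plate with controls excluded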
NALP1 yeast inh – NALP1 inhibition; S. cerevisiae NALP1/ASC/caspase-1 growth, X-gal OD620, 72 h; inhibition, % at 10 µM; hit rate 0.61% among 280,000; AID 2071; in the data active means inhibition mostly above about 24%, no sharp cut-off; inactive means mostly below about 32%
Rce1 inh – blocks yeast Ras-converting enzyme. Q03530. hit rate 0.27% among 290,000. yeast membranes, quenched prenylated peptide cleavage fluorescence. calls only;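 active means fall in fluorescence gain of 50% or more versus controls, with final raw signal at or below 3038400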;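 further: plate controls were neutral control wells for no effect and wells lacking membranes for full effect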
* marks the source's active call; other numbers are inactive results; i = inactive; u = inconclusive; x = no result given; + = active, no number. Only some compounds are listed: those with a hit (about 1.6% of all), similar ones and a draw of the others.

SMILES	NLRP3 yeast inh	V-ATPase pH	PERK inh	CR mimetic SO	NALP1 yeast inh	Rce1 inh
O=C(COC(=O)c1cccc(Cl)c1)NCCN1C(=O)CSC1=O	17.2	15.6*	0.8	96.0	17.5	i
Cn1c(=O)c2cc(S(=O)(=O)NCCC(=O)Nc3ccc(Cl)cc3)ccc2n(C)c1=O	2.2	10.9	1.4	101.6	-0.1	i
O=C1C(=O)c2ccc(-c3ccccc3)cc2-c2ccccc21	11.9	6.4	1.7	110.5	-71.4	i
O=c1[nH]c2ccc(S(=O)(=O)N3CCN(C4CCCCC4)CC3)cc2[nH]c1=O	9.2	-2.2	0.6	84.7	x	+
COc1ccccc1-c1noc2c1C(=O)NCC2	x	-0.6	x	x	x	x
COC(=O)c1[nH]c2c(c1C)C(=O)CCC2	8.1	3.1	-0.9	105.8	33.4*	i
CCc1cc(=O)oc2c(C)c(OC(C)C(=O)NC3CC(C)(C)NC(C)(C)C3)ccc12 (stereo unspecified)	6.2	-2.4	x	94.2	31.9	+
O=C(N/N=C/c1cccc(Oc2ccccc2)c1)c1ccccc1Br	18.5	-2.2	1.6	86.7	32.4*	i
CN(C(=O)COC(=O)/C=C/c1ccccc1)C1CCS(=O)(=O)C1 (stereo unspecified)	x	2.7	x	x	x	x
C[C@@H]1CCCCO[C@H](CN(C)C(=O)Nc2ccc3c(c2)OCO3)[C@@H](C)CN([C@H](C)CO)C(=O)c2cc(NS(=O)(=O)c3ccc(F)cc3)ccc2O1	x	0.6	x	x	x	x
NC(=O)c1ccc(NS(=O)(=O)c2ccc(S(=O)(=O)N3CCCC3)cc2)cc1	x	-3.3	x	x	x	x
CSCCC(NC(=O)c1ccccc1)C(=O)N1CCN(C(=O)c2ccccc2)CC1 (stereo unspecified)	-3.3	3.1	x	96.9	x	x
C[C@@H]1CN([C@@H](C)CO)C(=O)CCCn2nncc2CO[C@@H]1CN(C)C(=O)CCC(F)(F)F	x	2.2	x	x	x	x
CC(=O)c1ccc2ccccc2c1OC(=O)c1ccncc1	x	1.8	x	x	x	x
Cc1nc(C(C)N(C)Cc2nc(-c3ccc4c(c3)OCO4)no2)c(C)s1 (stereo unspecified)	37.7	-1.1	3.0*	86.7	20.3	i
COc1ccc(Cn2cnc([N+](=O)[O-])c2)cc1[N+](=O)[O-]	16.7	-1.7	3.1*	126.6	10.4	i
CC(C)CCNC(=O)c1cn(CC(C)C)c(=O)c2c1c1ccccc1n2C	-5.1	1.9	x	100.9	2.7	i
CCCCCCCCCC(=O)N[C@H](CN1CCOCC1)[C@H](O)c1ccccc1	13.8	-4.8	x	113.5	x	i
N/C(=N\OC(=O)Cc1ccccc1[N+](=O)[O-])c1ccncc1	6.2	-1.4	0.3	94.8	15.0	i
CCc1ccc(-c2n[nH]nc2C2=CC(=O)C[C@H](c3ccc(F)cc3)C2)cc1	x	0.9	x	x	x	x
COc1cccc2sc(N3CCN(C(=O)c4ccc([N+](=O)[O-])o4)CC3)nc12	35.4	-4.9	x	96.5	x	i
O=c1c2sc(-c3ccccc3)cc2nc2n1CCCCC2	14.2	2.7	1.1	100.9	31.4	i
O=C(CN1C(=O)C2C3CC(C(Br)C3Br)C2C1=O)Nc1ccc(C(=O)O)cc1 (stereo unspecified)	8.2	0.3	-0.5	53.6*	25.0	i
O=C(CN1C(=O)CSC1=O)Nc1ccccc1N1CCOCC1	16.6	1.0	3.1*	104.5	1.3	i
Cc1cccc(CN(Nc2ccccc2)c2ccccc2)n1	x	2.2	x	x	x	x
SMILES	NLRP3 yeast inh	V-ATPase pH	PERK inh	CR mimetic SO	NALP1 yeast inh	Rce1 inh
O=S(=O)(CC(CN1CCCCC1)N1CCCCC1)c1ccc2ccccc2c1 (stereo unspecified)	x	-4.7	-0.2	x	54.9*	i
CCCCCC(=O)N1C[C@@H](n2cc(C3CC3)nn2)[C@H](O)C[C@@H]1c1ccccc1	x	4.1	x	x	x	x
CC(Nc1cc(N2CCCC2)ccc1[N+](=O)[O-])c1ccccc1 (stereo unspecified)	1.6	-104.1	2.9*	87.6	24.1	i
COc1ccccc1N1CCN(S(=O)(=O)CCNC(=O)C(C)Oc2ccccc2)CC1 (stereo unspecified)	x	2.2	x	x	x	x
CC1CCCC(NC(=O)COC(=O)Cc2ccc(Br)cc2)C1C (stereo unspecified)	-22.1	-0.9	1.5	116.3	17.7*	i
Cc1ccc([C@H]2N[C@]3(CCCN(Cc4ccc(Cl)cc4)C3=O)[C@H]3C(=O)N(C)C(=O)[C@@H]23)cc1	x	-0.5	x	x	x	x
CCCn1c(=O)c(C(=O)NNS(=O)(=O)c2ccc(Cl)cc2)c(O)c2ccccc21	-3.0	-1.1	1.0	109.1	15.8	i
Cc1ccc(NS(=O)(=O)c2ccc(NC(=O)N3CCCCC3)cc2)cc1	9.0	-0.9	x	110.6	20.0	+
Cc1cccc(NC(=O)CNC(=O)c2cc(C3CC3)nn2-c2ccccc2)c1C	7.5	23.5*	x	x	x	x
CCOC(=O)c1cc(-c2ccccc2)sc1NC(=O)C(C)Sc1nnnn1C (stereo unspecified)	11.9	1.0	-0.6	110.8	11.3	+
O=c1c(Cl)c(O)c2cccc3c4ccccc4n1c23	4.7	-4.5	0.5	143.6	22.2	i
CC1=C(C(=O)OC(C)C)C(c2cn(-c3ccccc3)nc2-c2cccs2)NC(=O)N1 (stereo unspecified)	11.1	15.7*	-1.1	109.0	25.8	i
O=C(Cn1c(=O)oc2cc(S(=O)(=O)N3CCCC3)ccc21)N1CCN(c2ccccc2)CC1	14.4	0.2	-0.6	102.2	38.9*	i
OCC1(CCc2ccccc2)CCN(Cc2ccccc2Cl)CC1	21.5	-3.1	1.3	103.2	5.1	i
O=C(/C=C/c1cccc([N+](=O)[O-])c1)N1CCN(C(=O)c2ccco2)CC1	-6.0	0.1	0.1	103.7	31.6	i
COC(=O)N/N=C/c1cn(Cc2ccccc2Cl)c2ccccc12	14.6	8.9	0.5	108.8	12.8	+
CC(=O)O/N=C/c1c(N2CCOCC2)n(C)c2ccccc12	2.3	-1.5	1.8	107.7	28.7*	i
COc1ccc(NC(=O)NNC(=O)COc2ccc3cc(Br)ccc3c2)cc1OC	-7.4	-0.3	x	101.9	29.9*	i
CC(C)c1ccc(NC(=O)C2=NNC(=O)CC2)cc1	12.5	4.3	0.7	94.5	8.0	i
CCN1CCN(CCCNC(=O)Cn2cc3c(n2)CCCC3)CC1	-2.0	-0.5	1.3	110.7	43.8*	i
CCn1cc(C(=O)N[C@H](C)c2ccccc2)c(=O)c2cc(F)c(N3CCN(C)CC3)cc21	18.4	0.0	-2.8	104.8	8.4	+
O=C(NCC(=O)N1CCN(Cc2c(F)cccc2Cl)CC1)c1cccs1	x	0.4	x	x	x	x
Cc1cc(C)n2cc(CSc3nncn3C)nc2n1	3.1	0.8	0.3	96.6	-14.1	+
COc1ccccc1/C=C1\C(=O)Nc2ccccc21	37.0	4.3	x	91.2	-1.6	i
CC(C)(C)c1ccc(C(=O)C2CCCN(C(=O)CN3CCCC3=O)C2)cc1 (stereo unspecified)	4.4	-4.2	0.1	111.0	-5.3	i
COc1ccc(OC)c(/C=N/c2oc(-c3ccco3)c(-c3ccco3)c2C#N)c1	-18.7	0.4	-0.1	134.2	16.8	+
C=C1C(C(=O)N2CCN(C)CC2)C1C(=O)N1CCN(C)CC1 (stereo unspecified)	10.4	13.4*	0.2	97.8	2.8	i
Cc1cc(=O)oc2c3c(cc(OCC(=O)N4CCC[C@H]4C(=O)O)c12)OC(C)(C)CC3	-2.0	0.2	x	146.9	8.8	u
CCOC(=O)N1CCN(C(=O)c2cc(COc3ccc(OC)cc3Cl)on2)CC1	25.4	1.1	x	96.0	16.1	i

Assay outcomes (PubChem BioAssay)
